± gives the standard deviation of the averaged measurements. The full ranking holds about 25,000 sequences; the median of “ln(normalized median fluorescence intensity)” is about 10, and the highest 2% start at about 12. This is one part of a sample in which the highest values are shown more often than they occur.

We go through 89 sequences from the supplement of paper PMC11417369.

This experiment concerns PfAP2-G AP2 domain (GST-tagged). The experiment is described as follows: gcPBM binding intensity (ln(normalized median fluorescence intensity)); higher = stronger DNA binding. The method in brief:
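In this array assay, P. falciparum DNA-binding domains with a GST tag, expressed in E. coli, were applied for 1 h to primer-extended double-stranded 36-bp intergenic genomic probes and negative controls on an Agilent 4 × 180k array. Bound protein was visualised with Alexa488 anti-GST antibody at 488 nm. Binding intensity is the highest Masliner-normalised natural-log median intensity across replicate spots of either probe orientation.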
As to “AATAGTAAAAATCACTGTACGTTTATTTTTAAAATG [XGTACX_site1035]”, the “gcPBM binding intensity (ln)” value was 11.7 ± 0.91.
With “ATGTATATATATATATGTACTAATTAGTAGTTTACG [XGTACX_site6272]”, the “gcPBM binding intensity (ln)” value came to 11.1 ± 0.71.
To “AAAAAAAAAAAAAAAAGTACACATAATTGTATATGT [XGTACX_site6339]” belongs 11.7 ± 0.75; to “TGTTTGATGGTACACGTACACACCTTGCAAATATTT [CACACA_site888]”, 11.8 ± 1.2.
Turning to “ATTTTTTAAATGAGGCGTACACAAAAATATAATTAC [XGTACX_site7087]”, the “gcPBM binding intensity (ln)” value was determined as 11.7 ± 1.1.
To “ACATCTAGGCTTATTTTATGATACATGTGAATATAT [TGCATGCA_negctrl_site325]” belongs 9.79 ± 0.099; to “TATATATATACATATTGTACATATTACATGCTATTA [XGTACX_site1184]”, 10.9 ± 0.64.
As to “ATATATTTATTTTGTGCACACAACGCAAACCTTTTA [CACACA_site3508]”, the “gcPBM binding intensity (ln)” value is 10.5 ± 0.27.
As to “ATGGATAATAATAAGTGTACACATATATTTAGAAGA [XGTACX_site244]”, the “gcPBM binding intensity (ln)” value stood at 11.8 ± 0.86.
On to “AAAAAAAAAAAACATACACACATACATACATATATA [CACACA_site8222]”, for which the “gcPBM binding intensity (ln)” value was 9.86 ± 0.099.
To “AAGGTATAATATATTTGTACATATACATTTTTGAAT [XGTACX_site6493]” belongs 10.9 ± 0.61; to “TATATATGTATCAAGTGTACAGTTTTAAAAAAAAAA [XGTACX_site6011]”, 11.4 ± 0.87; to “GCTAGTTTTTTTTGGCGTACAGTACCGGTTTACTTT [XGTACX_site2606]”, 11.6 ± 1.
To “TTAAAATTAAAAATAGGTACACATATGAACAAGGAC [XGTACX_site1180]” belongs 11.5 ± 0.78.
To “TTTTTGTTTTTTTTGTGTACTTATCAAATATATATA [XGTACX_site7273]” belongs 11.6 ± 0.83; to “ATATATATAATAAATACACACATTTATATAGATAAA [CACACA_site3254]”, 9.925 ± 0.092.
For “TCTTTTGAACAAATTTGTACGTATATAAAAATATTT [XGTACX_site6547]”, the “gcPBM binding intensity (ln)” value was 11.4 ± 0.71.
To “ATCTAAACCTTTTGAGCACACATATATATATATATA [CACACA_site8526]” belongs 10.4 ± 0.3.
Turning to “ATGACTTACATATATAGTACTTTGTTTTGGAGTTGC [XGTACX_site94]”, the “gcPBM binding intensity (ln)” value stood at 10.8 ± 0.45.
To TTACAATAAATTATAGTGCAATATTTTATTTAATAT belongs 9.9 ± 0.26; to “ATAAAGTATATTATATGTACATATATATATTATATA [XGTACX_site1345]”, 11.1 ± 0.52; to “TATTATATTATGTGATGTACATATTTATATAGGCCC [XGTACX_site4746]”, 11.2 ± 0.8.
To “TTTGAACTTTTATATACACACATTATTATAGTATAG [CACACA_site6851]” belongs 10.04 ± 0.071.
To “TTATATATATGACTTTGTACATATACATATTTTTTA [XGTACX_site4669]” belongs 10.7 ± 0.54; to “TGTATGATTATGTTGTGTACGTAAAATATGAAAAAT [XGTACX_site1720]”, 11.5 ± 0.89.
For the sequence “ATATATATATACATATGTACATATATATTTATACAT [XGTACX_site2463]”, the “gcPBM binding intensity (ln)” value came out at 11 ± 0.58.
In the case of “ATATTGTAAGTAAACACACACACATATATATGTATA [CACACA_site8124]”, the “gcPBM binding intensity (ln)” value is 9.955 ± 0.035.
To “ATTTTGTTCGAAAGGTGTACATATACAAAAATTATG [XGTACX_site957]” belongs 11.7 ± 1; to “AATATGACGTAGTGGTGTACACACATGGTACCTTTA [XGTACX_site3147]”, 11.7 ± 0.83.
For “ATAGTTATTTTATAGCGTACACAATAAATATATAAA [XGTACX_site4445]”, the “gcPBM binding intensity (ln)” value stood at 11.7 ± 1.1.
To “GACCATATGAATAATGCACACGTTTTAAAATATTAA [CACACA_site5312]” belongs 10.23 ± 0.028; to “TTTTTTTGCGCGGGAAGAATAAAATTTATAGAATAT [TGCATGCA_negctrl_site306]”, 10.4 ± 0.36.
To “AAAAATATATAAACACGTACACACACATATATGTAT [XGTACX_site7436]” belongs 11.6 ± 0.88; to “TGCATGCATTATCATAGTACATATAATGTTGTATAA [XGTACX_site2775]”, 10.7 ± 0.45.
To “AATAAACATATATGTACACACATATACATATATATA [CACACA_site2848]” belongs 11.4 ± 1.2; to “TATAGGTAAATGGACACACACATATTTATATTTATA [CACACA_site7683]”, 10.9 ± 0.58.
For the sequence “TTTTTTAAAAATAACTGTACAGAGGCTGTTAGGATA [XGTACX_site2521]”, the “gcPBM binding intensity (ln)” value is 11 ± 0.4.
For the sequence “AAATAATTAAAAAAAAGTACACATGTGACTACATAT [XGTACX_site8767]”, the “gcPBM binding intensity (ln)” value is 11.4 ± 0.71.
To “AGAAAAAAAAAAAGTACACACATATAATATATATAT [CACACA_site2973]” belongs 11.6 ± 1.2; to “TCGATATATAGACACACACACTTTTAATAATTAAAT [CACACA_site7726]”, 10.2 ± 0.24; to “TATTTAAATTAATATTGTACATATATTTATAATATA [XGTACX_site6109]”, 11.1 ± 0.71.
To “TTTTATAAATATTTTTGTACACATTTAAATATTATT [XGTACX_site4973]” belongs 11.3 ± 0.59.
To “AAAAAAGAAACAAACACACATACATACAAACAAACA [CACACA_site142]” belongs 10.3 ± 0.28; to “ATTTTGATAACCGTACGTACATATATATATATATAT [XGTACX_site6605]”, 11.8 ± 0.85.
Take “TATAAATAAATGCGTACACACTAATAAAAAAAAAAA [CACACA_site4630]”: the “gcPBM binding intensity (ln)” value was 11.6 ± 1.1.
To “TTACATATTATACGAAGTACGTACAAATACTTATAT [XGTACX_site8598]” belongs 11.7 ± 0.81; to “ACAGAAAATAAAATTTGTACATATATAGAATAAAGA [XGTACX_site3014]”, 10.8 ± 0.39.
To “TATAAATATAAATACTGTACATTATATTATATAATA [XGTACX_site2480]” belongs 11 ± 0.71; to “GTTAATATTTTTGGGGGTACTTAAAAAAAAAAAAAA [XGTACX_site1477]”, 11.7 ± 0.91.
In the case of “TATATTACTTTGTGTTGTACGGAAATATATATATAT [XGTACX_site4309]”, the “gcPBM binding intensity (ln)” value came to 11.3 ± 0.94.
To “GTTAAAATAATATGGTGTACAAATATATAAGTTCAT [XGTACX_site3262]” belongs 11.4 ± 0.79; to “TAGATATATAATTTGCGTACACAAATAATATATTTT [XGTACX_site6397]”, 11.4 ± 0.97.
To “AAGGAAATATAATATACACACATAAGTGTACTTCTA [CACACA_site6079]” belongs 11.7 ± 1.1.
To “AATTTAATATAATGCACACATAAAAAAAAAATCAAA [CACACA_site1]” belongs 10.1 ± 0.18.
Take “TGAAAATAGTTAATTTGTACACAAAAATTAAGAAAA [XGTACX_site5794]”: the “gcPBM binding intensity (ln)” value turned out to be 11.2 ± 0.8.
Regarding “AAAACTATATTAATGTGTACACATCAAAATATTAAT [XGTACX_site6767]”, the “gcPBM binding intensity (ln)” value came out at 11.6 ± 0.84.
To “CCATTTATTATTTGGGGTACATTTAATTAATATTTT [XGTACX_site5940]” belongs 11.5 ± 1.
With “TATTCGTGCAATAGTAGTACACTTAAAAATTATTCA [XGTACX_site269]”, the “gcPBM binding intensity (ln)” value turned out to be 11.6 ± 1.1.
Regarding “ATTTTTTTTGCTAAGTGTACACAAATGTTTATTAAT [XGTACX_site7440]”, the “gcPBM binding intensity (ln)” value amounted to 11.7 ± 0.81.
For the sequence “GACAAAATGATAGGGACACACAATATCAATGTTTAA [CACACA_site765]”, the “gcPBM binding intensity (ln)” value was 10.7 ± 0.51.
To “AATAATTCTTAAAGGTGTACAATATGTATATAAGAA [XGTACX_site595]” belongs 11.7 ± 0.6; to “TTCATTAATGTGTAATGTACTTGTAATATGGGATTA [XGTACX_site3903]”, 11.1 ± 0.82.
To “TATAAAAATATATTTACACACTATAAATATCGAAAG [CACACA_site6896]” belongs 9.96 ± 0.18; to “AATAAAAAAAATAGCATACACACATATATACATATA [CACACA_site659]”, 9.75 ± 0.028; to “AAAAAATATAAAACGAGTACATATATAATAAGCAAA [XGTACX_site1360]”, 11.4 ± 0.82.
In the case of “AACAGATAAAAGGGTACACACATATATACAAGTACA [CACACA_site7959]”, the “gcPBM binding intensity (ln)” value is 11.7 ± 0.83.
To “AAGGAAATATAATATACACACATAAGTGTACTTATA [CACACA_site4030]” belongs 11.6 ± 1.1; to “ATCTTAGTTGAAATATAGAATTTATAATAAAAGTTA [GTGCAC_negctrl_site122]”, 9.595 ± 0.064.
To “TATATATATACATACGTACACACAAATATTAAAATA [CACACA_site1950]” belongs 11.8 ± 1.2; to “TATTATAATTTTATATGTACACATATATAAATATAT [XGTACX_site4054]”, 11.4 ± 1.1.
To “CATATTTTGAACTTCACACATATATATATATATATA [CACACA_site4228]” belongs 10.3 ± 0.54; to “TATATTTTTATTGAACGTACAAAAAGTCGAAAACAG [XGTACX_site3967]”, 11.4 ± 0.74; to “TGTGTTAATATATGAAGTACACAATACACACTAATT [XGTACX_site5469]”, 11.4 ± 0.73.
“TATATATATATATATTGTACTTTATTTTATATATTC [XGTACX_site5697]”: the “gcPBM binding intensity (ln)” value was 11.2 ± 0.71.
To “ATAGCACATTTTTAAGCACACGTTTATTATATATAT [CACACA_site6084]” belongs 10.3 ± 0.24; to “TTTTTTTTTTTAAATTGTACTTATTTTATATTATAT [XGTACX_site1077]”, 11.4 ± 0.9.
To “ATTCATTTTTTGGGGGGTACACCCTTTTAAACATTT [XGTACX_site4797]” belongs 11.8 ± 1.3; to “AAGGTATAGAAACACACACACGTGAATATAGTTTAA [CACACA_site5109]”, 10.01 ± 0.028; to “AAAATAATATATGTATGTACACAATTATTTATAAGT [XGTACX_site7267]”, 11.5 ± 0.89.
To “TTTTTATTTATATGATACTTATATATATATATATAT [CACACA_negctrl_site462]” belongs 10.2 ± 0.35; to “TGCCTATTTTGGATGTGTACACATATATATATTTAT [XGTACX_site6741]”, 11.7 ± 0.88.
As for “ATTTTAGATGAAAAAGCACACAACATATATATATAT [CACACA_site2295]”, the “gcPBM binding intensity (ln)” value is 10.2 ± 0.43.
Take “TAAAAAAAAATAAAAAGTACATATATATATATATAT [XGTACX_site1155]”: the “gcPBM binding intensity (ln)” value turned out to be 11.1 ± 0.86.
To “ATAACATAAGGAAATACACACATATATAAGTATATA [CACACA_site778]” belongs 10.02 ± 0.021; to “ATATATTTTGATTGCACACAGAATTTAAATCATGAT [CACACA_site2343]”, 10.1 ± 0.2.
To “TATATATATATATATTGTACATATATTATTATATAT [XGTACX_site7447]” belongs 10.9 ± 0.53; to “GGTGCACCCATATACACACACAAATACAATGATAAA [CACACA_site1132]”, 10.6 ± 0.76; to “AAAAATGTGCACACGCGTACACACAAAAAAAGAAAA [XGTACX_site4097]”, 11.5 ± 0.79.
For the sequence “ATATATATATAAAGGAGTACATACATTAAAAAAAAA [XGTACX_site1095]”, the “gcPBM binding intensity (ln)” value amounted to 11.7 ± 1.
